A selection: hits, their analogues and other compounds. The true share with any hit is near 2.4%.
CRFBP-R2 block – blocks CRF-induced signaling of the CRF-BP/CRF-R2 complex | HEK293 CRF-R2/CRF-BP, CRF-induced calcium fluorescence | inhibition, % at 11.8 µM | actives 0.59% (n = 350,000) | AID 588475;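 active means inhibition of the ligand-induced calcium signal above about 50% at the single tested concentration, limit read from the data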
ANO1 block – mouse TMEM16A channel inhibition, primary screen. HEK293 TMEM16A/YFP iodide influx fluorescence, ionomycin. actives 1.2% (n = 310,000). normalized B-score (activity score, 25-100; higher = stronger inhibition) at 10 µM. AID 588511. Q8BHY3;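 active means ratio plate-corrected score three or more library SD toward inhibition, starting fluorescence score within five deviations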;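 further: score derived from kinetic fluorescence span divided by baseline fluorescence per well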
cardiac RTF act – cardiac RTF calcium sensitization. activation, % at 7.2 µM. actives 0.24% (n = 340,000). P19429+P45379. IANBD-labeled TnC RTF fluorescence at EC20 calcium; 0% EC20 calcium, 100% full calcium;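 active means activation above the mean over all tested compounds plus 3 SD, cut at about 30% in these data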;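 further: rise in fluorescence read as greater calcium sensitivity of cardiac thin filaments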
RTF Ca sens inh – cardiac RTF calcium desensitization. IANBD-labeled cardiac RTF, Ca2+ fluorescence. inhibition, % at 7.15 µM. actives 0.12% (n = 340,000). AID 493244;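 active means inhibition above the mean inhibition of all tested compounds plus 3 SD, cut at about 17% in these data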;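 further: assay run at fixed EC70 calcium of 1.6 mM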
CRFR2-BP ag – CRF-BP/CRF-R2 complex agonism | actives 0.46% (n = 350,000) | HEK293 CRF-R2/CRF-BP, calcium dye fluorescence (FLIPR); percent of saturating CRF peptide response | activation, % at 13.2 µM;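 active means activation of at least 50%, plus an integration ratio under a set limit after plate pattern correction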;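 further: plate controls were neutral control wells without compound for no effect and CRF at EC100 for full effect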
TMEM16A act – activates or potentiates the mouse TMEM16A chloride channel | B-score at 10 µM | AID 623877 | HEK293 TMEM16A/YFP-H148Q/I152L, iodide quench fluorescence; hits give low values | actives 0.3% (n = 340,000) | Q8BHY3;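 active means fluorescence-ratio B-score plate-corrected deviation score at least 3 library SD below zero, with starting fluorescence score within 5 deviations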;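 further: channel opened by trigger with iodide after compound preincubation; score built on the fluorescence ratio of max minus min over baseline; more negative score means more quench and so TMEM16A activation or potentiation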
TMEM16A reconf – reconfirmed blocker of mouse TMEM16A calcium-activated chloride channel | shares compounds with ANO1 block | HEK293 TMEM16A/YFP-H148Q, iodide quench fluorescence; ionomycin added to raise cell calcium | inhibition, % at 10 µM | actives 39% (n = 2,300);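 active means mean duplicate percent inhibition, scaled so buffer wells are 0 and the reference blocker 100, over three buffer SD above buffer mean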
TMEM16A Ca cntr – alters calcium mobilization in TMEM16A HEK293 cells, counter-screen | AID 652231 | actives 2% (n = 2,300) | TMEM16A/YFP HEK293, Fluo4 calcium mobilization | shares compounds with ANO1 block | calcium response (% of ionomycin), % at 10 µM;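 active means duplicate-averaged calcium signal over 20% of the ionomycin maximum, relative to buffer baseline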;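 further: each well's signal is peak minus trough fluorescence divided by its pre-addition baseline; 0% = buffer wells and 100% = ionomycin wells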
YFP-HEK293 quench – counter-screen for TMEM16A inhibitors: effect in parental YFP-HEK293 cells | shares compounds with ANO1 block | iodide YFP quench, ionomycin | YFP ratio F(max-min)/F0 at 10 µM | 2,300 tested, under 10 active | AID 652233;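 active means yellow fluorescent protein signal ratio exceeding the buffer control mean by over 5 SD of those controls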;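 further: ratio is mean of duplicate wells from kinetic YFP trace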
ClC-1 inh – blocks the rat ClC-1 voltage-dependent chloride channel; shares compounds with ANO1 block; CHO ClC-1-YFP, iodide influx fluorescence quench; iodide control reads 0, buffer control 100; ratio percent, % at 10 µM; 2,300 tested, under 10 active;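 active means duplicate-mean ratio percent above the mean of iodide-only control wells, which defines zero, plus 5 of their SD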;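 further: higher percent means stronger block of ClC-1 iodide influx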
Target sequence (P35524 whole entry, looked up): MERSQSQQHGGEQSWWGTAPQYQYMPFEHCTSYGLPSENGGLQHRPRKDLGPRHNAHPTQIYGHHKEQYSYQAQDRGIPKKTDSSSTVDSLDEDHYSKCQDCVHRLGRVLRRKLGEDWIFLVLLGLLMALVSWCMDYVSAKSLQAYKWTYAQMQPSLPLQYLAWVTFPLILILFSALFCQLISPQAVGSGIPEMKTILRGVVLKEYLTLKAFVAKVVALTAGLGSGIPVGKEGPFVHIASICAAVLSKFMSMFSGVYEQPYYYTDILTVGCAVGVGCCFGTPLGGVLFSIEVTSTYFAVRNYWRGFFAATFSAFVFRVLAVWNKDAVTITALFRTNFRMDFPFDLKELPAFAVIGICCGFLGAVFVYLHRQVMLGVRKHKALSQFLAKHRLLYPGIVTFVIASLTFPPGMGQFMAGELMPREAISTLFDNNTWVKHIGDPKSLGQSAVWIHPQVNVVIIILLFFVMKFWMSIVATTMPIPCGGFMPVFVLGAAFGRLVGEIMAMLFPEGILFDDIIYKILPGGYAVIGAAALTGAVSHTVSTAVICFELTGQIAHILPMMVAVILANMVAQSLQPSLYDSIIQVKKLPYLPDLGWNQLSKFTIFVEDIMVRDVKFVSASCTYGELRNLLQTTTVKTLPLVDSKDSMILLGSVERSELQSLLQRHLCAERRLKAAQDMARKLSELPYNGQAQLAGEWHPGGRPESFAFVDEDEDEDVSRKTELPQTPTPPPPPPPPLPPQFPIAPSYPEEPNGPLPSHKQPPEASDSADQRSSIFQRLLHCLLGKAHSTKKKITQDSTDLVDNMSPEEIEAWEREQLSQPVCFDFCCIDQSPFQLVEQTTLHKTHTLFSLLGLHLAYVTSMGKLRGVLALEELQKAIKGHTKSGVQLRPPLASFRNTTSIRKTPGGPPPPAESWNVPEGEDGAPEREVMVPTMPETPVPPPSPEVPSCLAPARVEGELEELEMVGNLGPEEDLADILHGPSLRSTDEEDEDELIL
An asterisk follows results filed as active; i = inactive; . = no result shown.

SMILES | CRFBP-R2 block | ANO1 block | cardiac RTF act | RTF Ca sens inh | CRFR2-BP ag | TMEM16A act | TMEM16A reconf | TMEM16A Ca cntr | YFP-HEK293 quench | ClC-1 inh
CC1CCCCC1NC(=O)CN1C(=O)CSc2cc(S(=O)(=O)N3CCCCCC3)ccc21 (configuration not stated) | 3 | i | -6 | 0 | -4 | i | . | . | . | .
Cc1ccc(Sc2ncccc2COC(=O)Nc2c(C)cccc2C)cc1 | -1 | 100* | -6 | 2 | 1 | i | i | i | -0.96 | -14
CCCn1nnc(NC(=O)COc2ccc(C3CCCCC3)cc2)n1 | -9 | 100* | 3 | -4 | -3 | i | 44%* | i | -0.98 | -9
COc1ccccc1NS(=O)(=O)c1cccc(C(=O)NC2CCN(Cc3ccccc3)CC2)c1 | -12 | 100* | 2 | 1 | 1 | i | 56%* | i | -1 | -27
Cc1cc(C)n(-c2cc(-c3ccccc3)nc(C)n2)n1 | 5 | i | -4 | -3 | 0 | i | . | . | . | .
CC1CN(S(=O)(=O)c2ccc(C(=O)Nc3nc(-c4cc5ccccc5o4)cs3)cc2)CC(C)O1 (configuration not stated) | -3 | 25* | 2 | 1 | -1 | i | i | i | -0.9 | -17
O=S(=O)(NCc1ccncc1)c1ccc(Br)s1 | -6 | 100* | -3 | -2 | -3 | i | i | i | -1.1 | -18
COc1cccc(CNCCc2c[nH]c3ccccc23)c1OCc1ccccc1 | -101 | 25* | 3 | 7 | 2 | i | 54%* | i | -0.85 | -18
COc1cc(CN2CCC(n3nccc3NC(=O)CCCc3ccccc3)CC2)ccc1F | -13 | 25* | -1 | -5 | 5 | i | 16%* | i | -0.89 | -6
CCOc1cc(/C=N/N=C(/N)c2nonc2N)cc(Br)c1OCc1ccc(Cl)cc1 | -10 | 100* | 9 | 4 | 3 | i | i | i | -1 | 1
COC(=O)Cc1ccc(NC(=S)Nc2ccc(N3CCOCC3)cc2)cc1 | 6 | 25* | 13 | 6 | -3 | i | i | i | -0.95 | -10
CCCCN(CCCC)CCNC(=O)CNC(=O)c1cccs1 | -12 | 100* | 4 | -5 | 1 | i | i | i | -0.96 | -8
COc1cc(OC)c(/C=C2\SC(=O)N(CC(=O)Nc3ccccc3F)C2=O)c(OC)c1 | -6 | i | -1 | -3 | 2 | i | . | . | . | .
COc1cccc(NC(=O)C2CCN(Cc3cnn(-c4ccccc4)c3-n3cccc3)CC2)c1 | -3 | 25* | 3 | -8 | -1 | i | i | i | -1.4 | -9
CCn1c(SCC(=O)Nc2ccc3c(c2)oc2ccccc23)nnc1-c1ccc(N)cc1 | -5 | 100* | -1 | -1 | -2 | i | i | i | -0.98 | -5
CCOc1ccc(S(=O)(=O)N2CCOCC2)cc1NS(=O)(=O)c1ccc(OC)c([N+](=O)[O-])c1 | 9 | i | -1 | -11 | -1 | i | . | . | . | .
COC(=O)c1cccc(Cn2c(Cl)c(/C=N/Nc3ccccc3C)sc2=O)c1 | 8 | i | 3 | -1 | 1 | i | . | . | . | .
O=C(NCc1ccc(Cl)cc1Cl)c1ccccn1 | 14 | 25* | 1 | -9 | -1 | i | i | i | -1.1 | -11
O=C(N/C=N/O)C(c1ccccc1)c1ncc(C(F)(F)F)cc1Cl (configuration not stated) | -13 | i | -3 | -3 | -1 | i | . | . | . | .
C=CCn1c(SCC(=O)c2cccs2)nc2sc(CC)cc2c1=O | 13 | 100* | -6 | -6 | 0 | i | 64%* | i | -0.92 | -16
CC(Cc1cccs1)NC(=S)Nc1ccc(Cl)cc1 (configuration not stated) | 18 | 25* | -9 | 8 | 7 | i | 38%* | i | -1.2 | -15
Cc1cc(C)nc(SCC(=O)Nc2ccc(N3CCOCC3)c(Cl)c2)n1 | -8 | 100* | -2 | 6 | -1 | i | i | i | -1.1 | -15
O=C1NN(c2cccc(Br)c2)C(=O)/C1=C\c1ccc(N2CCOCC2)cc1 | 5 | i | 0 | -5 | -3 | i | . | . | . | .
COC(=O)C1=CN(Cc2ccccc2)C=C(C(=O)OC)C1c1cc(F)ccc1F | 29 | i | -3 | -6 | -1 | i | i | i | -1.1 | -6
CSc1nc2sc3c(c2c2nnnn12)CCCC3 | -18 | 100* | 3 | 1 | 0 | i | i | i | -1.2 | -8
SMILES | CRFBP-R2 block | ANO1 block | cardiac RTF act | RTF Ca sens inh | CRFR2-BP ag | TMEM16A act | TMEM16A reconf | TMEM16A Ca cntr | YFP-HEK293 quench | ClC-1 inh
C/C(=N/NC(=O)CSc1nc2ccccc2s1)c1ccncc1 | 11 | i | 2 | 3 | -3 | i | . | . | . | .
CCOC(=O)c1sc(NC(=O)CC)c(C#N)c1C | -20 | i | -6 | 0 | 7 | i | . | . | . | .
Cc1cc(C(=O)CSc2nnc(-c3ccco3)o2)c(C)n1Cc1ccco1 | 3 | i | 5 | -2 | -1 | i | i | i | -0.99 | -14
Cc1nn(C)c(Nc2ccc(Br)cc2)c1Br | 26 | 100* | 8 | -1 | 0 | i | i | i | -0.98 | -25
Cc1cc(C(=O)CSc2nnc(-c3cccs3)o2)c(C)n1-c1ccccc1 | -5 | 100* | 2 | -16 | 0 | i | i | i | -1.3 | -6
CC(C)(C)C1=Nn2c(nnc2-c2ccccn2)SC1 | 1 | i | 1 | -4 | -3 | i | i | i | -1.2 | -15
COc1cccc(OC)c1C(=O)Nc1cc(Cl)ccc1N1CCOCC1 | -61 | i | -5 | -17 | 0 | i | i | i | -1 | -9
CC(=O)COc1ccc2cc(-c3ccccc3)c(=O)oc2c1 | -18 | i | 2 | -16 | 2 | i | . | . | . | .
COc1ccccc1N1CC(C)(C)C(=O)N(C(=O)c2ccc(C)cc2)C1=S | -1 | i | 1 | -9 | -1 | i | . | . | . | .
Cc1cnc(C2OCCO2)c2cccc(N)c12 | -7 | . | . | . | 0 | . | . | . | . | .
O=C(CSc1nnc(Cc2cc(=O)[nH]c(=O)[nH]2)n1-c1ccccc1)N1CCCCC1 | 11 | i | 4 | -4 | 1 | i | i | i | -0.85 | -10
CCOC(=O)c1cnc2sc3c(n2c1=O)CCCC3 | 1 | 100* | -6 | -3 | -1 | i | i | i | -1.1 | -8
